Drawing on PubChem BioAssay (NCATS), this text covers activation and Potency for 26 molecules.

Experiment [1] addresses Cellular tumor antigen p53 (Homo sapiens) (UniProt P04637). As to the kind of experiment: Primary qHTS for small molecule compounds that upregulate eGFP-tagged delta133p53alpha (in N-terminal) cells. (AID 2060322). Further: nearly all actives have a fitted effect of over 75% in size. Further: potency means the concentration at half of the fitted maximal effect.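 On activation: series mostly up to about 56 µM; 0% = DMSO vehicle and 100% = reference activator.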 Conditions: NCI-H358 eGFP-delta133p53alpha fluorescence, 24 h; activation: stronger effect = higher value. In outline: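 NCI-H358 cells pre-induced 24 h with 10 ng/ml doxycycline to express N-terminal eGFP-delta133p53alpha, then dosed 24 h at 37C without doxycycline; fixed, Hoechst-stained, GFP intensity by laser scanning cytometry, normalized to DMSO (0%) and 57.5 uM 5-azacytidine (100%).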

Experiment [2] has as its target Aldehyde dehydrogenase, mitochondrial (Homo sapiens) (UniProt P05091). As to the kind of experiment: qHTS for Inhibitors of the Aldehyde Dehydrogenase Family (ALDH2) Primary screen (AID 2061308).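 Further: plate controls were vehicle for no effect and reference inhibitor for full effect; nearly all actives have a fitted effect of over 55% in size.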 For orientation: In qHTS, concentration-response curves come from the screen itself.
Experiment [3] concerns the target Retinaldehyde dehydrogenase 3 (Homo sapiens) (UniProt P47895). Kind of experiment: qHTS for Inhibitors of the Aldehyde Dehydrogenase Family (ALDH1A3) Validation screen (AID 2061312). Further: nearly all actives have a fitted effect of over 45% in size. Further: potency means the concentration at half of the fitted maximal effect.
The target of experiment [4] is Retinal dehydrogenase 2 (Homo sapiens) (UniProt O94788). As to the kind of experiment: qHTS for Inhibitors of the Aldehyde Dehydrogenase Family (ALDH1A2) Confirmation screens (AID 2061314). Further: nearly all actives have a fitted effect of over 65% in size.
Experiment [5] addresses Retinaldehyde dehydrogenase 3 (Homo sapiens) (UniProt P47895). As to the kind of experiment: qHTS for Inhibitors of the Aldehyde Dehydrogenase Family (ALDH1A3) Primary screen (AID 2061315). Further: potency means the concentration at half of the fitted maximal effect.
Experiment [6] shares this target. Kind of experiment: qHTS for Inhibitors of the Aldehyde Dehydrogenase Family (ALDH1A3) Confirmatory screens (AID 2061311). Further: potency means the concentration at half of the fitted maximal effect; nearly all actives have a fitted effect of over 60% in size.
The target in experiment [7] is Aldehyde dehydrogenase 1A1 (Homo sapiens) (UniProt P00352). Kind of experiment: qHTS for Inhibitors of the Aldehyde Dehydrogenase Family (ALDH1A1) Confirmatory screens (AID 2061316). Further: nearly all actives have a fitted effect of over 65% in size. Further: potency means the concentration at half of the fitted maximal effect.

Several values for one entry are separate records, joined by “and”; a condition that tells them apart may be missing. Equal entries are not always repeated. Results filed as inconclusive are left out. A number with no mark means an inactive call. Activity calls are given as the source filed them. The call rests on the fitted dose curve; in most records, active means well fitted curve in the direction sought with a large enough effect; inconclusive means small, poorly fitted or top-dose-only effect, or another doubt; inactive means no such curve, though single readings can be large; an effect the other way counts as inactive or inconclusive.

Cellular tumor antigen p53 (Homo sapiens), sequence (P04637 whole entry, looked up): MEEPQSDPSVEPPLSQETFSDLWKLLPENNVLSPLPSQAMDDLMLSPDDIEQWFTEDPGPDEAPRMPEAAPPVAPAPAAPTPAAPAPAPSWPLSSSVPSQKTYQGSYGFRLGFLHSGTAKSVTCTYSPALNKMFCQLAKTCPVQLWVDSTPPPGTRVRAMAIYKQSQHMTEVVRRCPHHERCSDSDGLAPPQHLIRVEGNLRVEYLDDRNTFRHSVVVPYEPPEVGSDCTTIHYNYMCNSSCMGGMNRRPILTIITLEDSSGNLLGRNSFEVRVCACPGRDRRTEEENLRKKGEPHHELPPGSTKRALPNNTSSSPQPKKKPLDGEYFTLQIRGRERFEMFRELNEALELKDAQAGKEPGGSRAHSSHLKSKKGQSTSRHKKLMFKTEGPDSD

As to `O=C(Nc1ccccc1)N1CCC(Cc2cnc3ccccc3c2)CC1`, in experiment [1], the activation is 3.34%. The Potency result in experiment [2], in experiment [3], in experiment [4] and in experiment [5] was “inactive” throughout.
For the molecule `O=C(Nc1nc2ccc([N+](=O)[O-])cc2s1)C1CCCCC1`, the activation in experiment [1] is 17.2%. Also, the Potency entry in experiment [2] is “inactive”. The Potency in experiment [3] was 3.98 µM (active).
Consider `CC(C)(C)c1ccc(S(=O)(=O)NCc2ccc(C(=O)Nc3cccnc3)cc2)cc1`, for which the activation in experiment [1] is 1.91%. In addition, the Potency result in experiment [2], in experiment [3] and in experiment [5] was “inactive” each time.
For `COc1cc(O)c(C(=O)O)c(CCc2ccccc2)c1`, the activation in experiment [1] is -15.3%. Further, the Potency result in experiment [2] was “inactive”. In addition, the Potency in experiment [6] was 12.7 µM (active); in experiment [7] it was 10.1 µM (active).
Consider `COc1ccc(C(=O)n2c(C)c(Cc3cccc(O[C@@H](C)C(=O)O)c3)c3cc(OC(F)(F)F)ccc32)cc1`, for which, in experiment [1], the activation was -3.82%. The Potency result in experiment [2], in experiment [3] and in experiment [5] was “inactive” in each case.
In the case of `CC(C)c1cc2c(c(O)c1O)[C@@]13CCCC(C)(C)C1[C@@H](O)[C@@H]2OC3=O` (some centres not stated), in experiment [1], the activation is -5.34%. In experiment [2], the Potency entry was “inactive”. The Potency in experiment [6] was 13.9 µM (active); in experiment [5] it was 4.47 µM (active).
On to `N[C@@H]1c2cccnc2[C@H](OC(=O)N2CCC(n3c(=O)[nH]c4ncccc43)CC2)CC[C@H]1c1cccc(F)c1F`, for which the activation in experiment [1] is -10.5%. In addition, the Potency entry in experiment [2], in experiment [3] and in experiment [5] was “inactive” throughout.
For the molecule `CNCCC(c1cccs1)c1ccc(O)c2ccccc12` (configuration not stated), the activation in experiment [1] is -7.67%. In addition, in experiment [2], the Potency entry is “inactive”. Moreover, the Potency was 22.5 µM (active) in experiment [6] and 15.8 µM (active) in experiment [5].
Consider `Cc1cc(N=Nc2ccc(S(=O)(=O)Nc3ccccn3)cc2)c(N)cc1O`, for which the activation in experiment [1] was -5%. Further, the Potency result in experiment [2] is “inactive”. In addition, the Potency in experiment [6] and in experiment [7] was 11.3 µM (active) in each case.
Take `COc1ccc(CN2CCN(C(=O)CCNC(=O)c3ccc(C(C)(C)C)cc3)CC2)cc1`: the activation in experiment [1] was -7.16%. The Potency entry in experiment [2], in experiment [3] and in experiment [5] was “inactive” each time.
`Cc1ccccc1C(=O)Nc1ccc(C(=O)N2CCCC(N(C)C)c3ccccc32)cc1` (configuration not stated): the Potency in experiment [1] was 3.89 µM (active). Besides, the Potency entry in experiment [2], in experiment [3] and in experiment [5] was “inactive” in each case.
Consider `CC(=O)CC1CCC(C(C)C(=O)OCC(O)CO)O1` (configuration not stated), for which, in experiment [1], the activation was -0.763%. In addition, in experiment [2], the Potency result was “inactive”. Moreover, the Potency in experiment [6] was 4.49 µM (active); in experiment [5], 15.8 µM (active); in experiment [7] it was 15.9 µM (active).
Consider `OCC(O)CN1CCN(c2ccccc2)CC1` (configuration not stated), for which, in experiment [1], the activation was -0.837% and 0.955%. Also, the Potency result in experiment [2], in experiment [3] and in experiment [5] was “inactive” throughout.
As to `CC(=O)NCC1CN(c2ccc(-c3ccc(CNCc4cn[nH]n4)cc3)c(F)c2)C(=O)O1` (configuration not stated), the activation in experiment [1] was -4.77%. The Potency result in experiment [2] is “inactive”. Moreover, the Potency in experiment [3] is 3.98 µM (active).
In the case of `CCOc1ccc(C(Nc2ccccn2)c2ccc3ccc(C)nc3c2O)cc1C` (configuration not stated), the activation in experiment [1] is 19.6%. Besides, the Potency result in experiment [2], in experiment [3] and in experiment [5] was “inactive” each time.
For the molecule `CSc1ccc(C(=O)N[C@@H]2CCCC[C@@H]2NC(=O)CNC(=O)c2cc(C(F)(F)F)ccc2NC(=O)NC(C)C)cc1`, the activation in experiment [1] was -22%. In addition, the Potency result in experiment [2], in experiment [3] and in experiment [5] was “inactive” throughout.
For `CC(=O)O[C@]1(C(C)=O)CC[C@H]2[C@@H]3CCC4=CC(=O)CCC4=C3[C@@H](c3ccc(N(C)C)cc3)C[C@@]21C`, the activation in experiment [1] was -13.8%. For the same molecule, the Potency entry in experiment [2], in experiment [3] and in experiment [5] was “inactive” in each case.
On to `COc1ccc(C2COc3cc(O)ccc3C2)c(O)c1` (configuration not stated), for which the activation in experiment [1] was -12.2%. The Potency entry in experiment [2] was “inactive”. Besides, the Potency in experiment [6] was 17.9 µM (active); in experiment [5], 25.1 µM (active).
Take `COC(=O)[C@H](CC1C=NC=N1)NCC12CC3CC(CC(C3)C1)C2` (some centres not stated): the activation in experiment [1] was -8.11%. The Potency entry in experiment [2] and in experiment [3] was “inactive” throughout.
Regarding `C=C1CC[C@H](O)CC1=C/C=C1\CCC[C@]2(C)[C@@H]([C@H](C)/C=C/[C@H](C)C(C)C)CC[C@@H]12`, the activation in experiment [1] was 5.73%. For the same molecule, the Potency entry in experiment [2] was “inactive”. Moreover, the Potency in experiment [3] is 8.91 µM (active).
As for `CC[C@@H](N)CNc1ccnc(-c2cc(-c3cnn(C)c3)ccc2O)n1`, the Potency in experiment [1] is 6.75 µM (active). In addition, the Potency entry in experiment [2], in experiment [3] and in experiment [5] was “inactive” in each case.
As to `COc1cc(O[C@@H]2O[C@H](CO[C@H]3OC[C@](O)(CO)[C@H]3O)[C@@H](O)[C@H](O)[C@H]2O)cc(OC)c1O`, in experiment [1], the activation was -16.8%. Besides, the Potency result in experiment [2] and in experiment [7] was “inactive” throughout. Moreover, the Potency in experiment [6] was 4.91 µM (active); in experiment [5] it was 2.82 µM (active).
In the case of `O=C(O)C1(c2ccc(-c3ccc(Cl)c(Cl)c3)c(F)c2)CC1`, the activation in experiment [1] is -12.9%. Also, the Potency result in experiment [2] is “inactive”. Moreover, the Potency in experiment [3] is 44.7 µM (active).
Regarding `O=C(NC/C=C/CN1CCN(c2cccc(Cl)c2Cl)CC1)c1ccc(-c2ccccn2)cc1`, the activation in experiment [1] was 6.68%. In addition, the Potency result in experiment [2], in experiment [3] and in experiment [5] was “inactive” throughout.
For `COc1cc(-n2cnc3cc(-c4ccc(Cl)cc4)sc3c2=O)ccc1OCCN1CCCC1`, in experiment [1], the activation is 18.1%. Further, the Potency result in experiment [2], in experiment [3] and in experiment [5] was “inactive” each time.
As to `COc1ccc(NC(=O)c2ccc(C(=N)N(C)C)cc2)c(C(=O)Nc2ccc(Cl)cn2)c1`, the activation in experiment [1] is -8.59%. For the same molecule, the Potency result in experiment [2], in experiment [3] and in experiment [5] was “inactive” each time.
